Our source for the growth values is PubChem BioAssay (NCI).

The panel holds about 83,000 compounds, 20% with a hit somewhere; the sample as a whole holds those more often.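 96-well plates, one dose, 48 hours. Percent growth reported; active if below 10.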 A number with no mark means an inactive call. Calls of active or inactive are those of the source.

Experiment in all cases: NCI-60 one-dose screen, 48 h (100 = growth as untreated, 0 = no growth, -100 = all killed)
Settings in all cases: 10 µM unless noted

In test [1] the test system is SK-MEL-2 melanoma.
For test [2], the system named is EKVX NSCLC.
In test [3] the test system is SN12C renal.
For test [4], the system named is UO-31 renal.
Test [5] deals with TK-10 renal.
Test [6] concerns ACHN renal.
The test system of test [7] is CAKI-1 renal.
The test system of test [8] is A498 renal.
The subject of test [9] is CCRF-CEM leukemia.
Test [10] relates to MOLT-4 leukemia.

As for `CCOC(=O)c1c2c(n3ccc(NC(=O)CCN(CC)CC)cc13)C(=O)c1ncccc1C2=O`, the growth is 29.3% in test [1]; 71.3% in test [2]; 27.6% in test [3]; 28.8% in test [4]; 36.5% in test [5]; 16.1% in test [6]. The growth in test [7] was 23%; in test [8] it was 46.9%; in test [9], 52.9%; in [10], 29.3%.

Turning to `CC1(C)CC(C(=O)OCCCCCCCCCCC[P+](c2ccccc2)(c2ccccc2)c2ccccc2)C(C)(C)N1O` (stereo not given), the growth in test [1] was -45.8% (active); in [2], -32.6% (active); in test [3], -36% (active); in [4] it was -74.4% (active); in test [5], -72.1% (active); in test [6], 109%. The growth in test [7] was -57.9% (active); in test [8], -94.8% (active); in test [9], -32.8% (active); in [10], -56.9% (active).

As to `COc1cc2c(c(OC)c1OC)-c1ccc(N=NC(N)=S)c(=O)cc1[C@@H](NC(C)=O)CC2`, the growth is -10.1% (active) in test [1]; 52.4% in [2]; 37% in test [3]; 60.9% in test [4]; 19% in test [5]; 65.8% in test [6]. In addition, the growth in [7] was 64.4%; in [8], -10.9% (active); in test [9], 15%; in [10], 20%.

In the case of `Cc1cc(N/N=C/c2nc(-c3ccc(Cl)cc3)oc2C)c2cc(Cl)ccc2n1`, the growth in test [1] is 104%; in test [2], 92%; in test [3], -5.24% (active); in [4], 21.2%; in [5] it was 30.5%; in test [6] it was 63.4%. In addition, the growth was 90.2% in [7], 86.9% in [8], -24.3% (active) in test [9] and -20.7% (active) in test [10].

For the compound `CSc1[nH]c2ncnc(N)c2c1C#N`, the growth was 91% in [1]; 83.2% in test [2]; 99.4% in test [3]; 76% in [4]; 85.4% in test [5]; 97.4% in test [6]. The growth in [7] was 37.7%; in test [8], 125%; in test [9] it was 110%; in test [10], 89.7%.

Consider `O=C(/C=C/c1ccc(Cl)cc1)c1ccc(O)c(CN2CCN(c3cc4c(cc3F)c(=O)c(C(=O)O)cn4C3CC3)CC2)c1`, for which the growth was 68.6% in test [1]; 62.4% in test [2]; 26.8% in [3]; 33.4% in test [4]; 73.8% in test [5]; 32.5% in [6]. Moreover, the growth in [7] was 45.5%; in [8] it was 39.9%; in [9], 43.9%; in test [10] it was 66%.

As to `COc1ccc(-c2cc(-c3ccc(N(C)C)cc3)nc(NC(=O)c3ccncc3)n2)cc1`, the growth in [1] was 116%; in test [2], 99.8%; in [3] it was 104%; in test [4], 72.1%; in test [5], 105%; in test [6], 98.7%. Further, the growth in test [7] was 95%; in test [8] it was 76.5%; in [9] it was 96.8%; in [10], 111%.

As to `CC/C=C\C[C@H](O)C/C=C1/C(=O)C=C[C@@H]1C/C=C\CCCC(=O)OC(C)C`, the growth in test [1] is -21.3% (active); in test [2], 15.9%; in [3], -16.3% (active); in test [4], -72.6% (active); in test [5], -3.87% (active); in test [6], -79.1% (active). Also, the growth was 9.27% (active) in test [7], 77.7% in [8], -28.8% (active) in test [9] and -24.5% (active) in test [10].

Turning to `CN[C@@]12CC3(C=CC(=O)C=C3)O[C@]1(Cc1ccc(OC)cc1)N(C)C(=O)N2`, the growth in test [1] is 74.1%; in test [2] it was 75.8%; in test [3], 44%; in test [4], 76.2%; in test [5] it was 88.6%; in test [6], 44.4%. For the same compound, the growth in test [7] is 72.9%; in test [8] it was 75.6%; in test [9], 7.27% (active); in [10], 73%.

On to `COc1ccc(-n2c(C)nc3c(c(C)nn3-c3ccccc3)c2=O)cc1`, for which the growth was 36.4% in test [1]; 32% in test [2]; 42% in test [3]; 44.3% in [4]; 55.4% in [5]; 29.2% in test [6]. The growth in test [7] was 34.4%; in test [8], -27.8% (active); in test [9], 8.6% (active); in test [10], 12.2%.

Take `COc1ccccc1/C=C(/C(=O)c1ccccc1)c1ccccc1`: the growth in [1] was 94.5%; in test [2] it was 109%; in [3], 102%; in test [4] it was 75.4%; in test [5] it was 119%; in [6], 99.8%. For the same compound, the growth in test [7] is 92.8%; in test [8], 111%; in [9], 104%; in test [10], 75.1%.

`COc1cc2cc(COc3nccc(-c4ccc(Cl)cc4)n3)c(=O)[nH]c2cc1OC`: the growth was 96.7% in [1]; 91% in test [2]; 69.3% in test [3]; 67.2% in test [4]; 100% in test [5]; 102% in test [6]. Further, the growth in [7] was 86.5%; in [8], 76.6%; in [9], -20.5% (active); in test [10], 42.1%.

Regarding `C=C1CCC2C3(C)COC(c4cccc(Cl)c4)OC3CCC2(C)C1/C=C/C1=CCOC1=O` (stereo not given), the growth in [1] was 85.6%; in [2] it was 35.2%; in test [3] it was 87.2%; in [4], 38.8%; in test [5], 88.3%; in test [6], 71.5%. The growth in test [7] is 70.6%; in [8] it was 64.5%; in [9] it was 48.4%; in test [10], 33.2%.
